± gives the standard deviation.

Here are results for 40 compounds from the supplement of paper PMC10646978.

The subject of one assay is RAW-Dual (murine macrophage reporter line). The assay is described as follows: IRF reporter (Lucia luciferase) activity fold change vs agonist alone; higher = enhanced IRF activity. The settings on record: modulator concentration 10 µM; agonist: LPS 0.1 ug/mL. The procedure, abridged: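 RAW-Dual murine macrophage reporter cells were seeded at 50 000 per well in 384-well plates and pre-incubated 1 hour at 37 °C with compound pin-transferred to 10 μM final. After 1 hour, a PRR agonist was added and cells incubated overnight. Supernatant NF-κB (SEAP, QUANTI-Blue, 620 nm absorbance) and IRF (Lucia luciferase, QUANTI-Luc, luminescence) signals were divided by the mean agonist-only control on the same plate to give fold change. Two replicate plates were averaged, with errors by propagation.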
Turning to `COC(=O)C1=CN(CC2CCCO2)C=C(C(=O)OC)C1c1cccc(Cl)c1` (stereo not given), the IRF reporter was determined as 1.17 ± 0.069.
Consider `O=C(NCCOc1cccc2cccnc12)c1c(F)cccc1F`, for which the IRF reporter is 1.01 ± 0.1.
`CCOC(=O)C(C)N(c1ccc(OC)cc1)S(C)(=O)=O` (stereo not given): the IRF reporter was 1.22 ± 0.083.
Still for that read-out and setting: under `CN1C(C(=O)Nc2ccccn2)=C(O)c2ccccc2S1(=O)=O` stands 1.25 ± 0.077; under `Cc1nc(Nc2ncc(C(=O)Nc3c(C)cccc3Cl)s2)cc(N2CCN(CCO)CC2)n1.Cl`, 1.22 ± 0.28; under `O=S(=O)(Oc1cccc2ccccc12)c1ccc(F)cc1`, 1.06 ± 0.064.
Still for that read-out and setting: under `O=S(=O)(c1cccc2ccccc12)n1cnc2ccccc21` stands 1.26 ± 0.25; under `O=C(NCC1CCCN1c1nccs1)C1CC1` (stereo not given), 1.03 ± 0.23.
Still for that read-out and setting: for `O=[N+]([O-])c1cc2c(cc1C=Nc1ccc(O)cc1)OCO2` the value was 1.19 ± 0.15; for `COc1ccc(Cl)cc1C(=O)NCCc1ccc(S(=O)(=O)NC(=O)NC2CCCCC2)cc1`, 1.36 ± 0.099.
For the compound `O=C(NC(=S)NNc1ccccc1)c1cc2ccccc2oc1=O`, the IRF reporter amounted to 1.23 ± 0.16.
Same read-out and setting: under `COC(=O)C1=C(C)N(C)C(C)=C(C(=O)OC)C1c1cccc(C(F)(F)F)c1` stands 1.32 ± 0.22.
Take `CN(C)CCCN1c2ccccc2CCc2ccccc21.Cl`: the IRF reporter amounted to 0.935 ± 0.089.
Same read-out and setting: for `O=C(Nc1nc2ccccc2n1CCN1CCOCC1)C1CCCCC1` the value was 1.55 ± 0.27; for `COc1ccc(S(=O)(=O)N(CC(=O)Nc2ccccc2F)c2ccc(C)cc2)cc1OC`, 1.54 ± 0.12.
Regarding `Cc1ccccc1C(=O)N(Cc1cccnc1)c1nc2c(F)cccc2s1`, the IRF reporter stood at 1.06 ± 0.11.
On the same count and under the same terms, under `O=C(NN=Cc1cccc(Cl)c1Cl)c1cc(O)cc(O)c1` stands 1.19 ± 0.22; under `CC(=O)c1c(C(C)=O)c(C)n(-c2ccccc2N)c1C`, 1.3 ± 0.21; under `O=C(NC1CC(=O)N(c2ccc(F)cc2)C1)c1ccc(Cl)cc1` (stereo not given), 1.24 ± 0.11.
`O=C(CN(CCc1ccccc1)S(=O)(=O)c1ccc(Cl)cc1)NCc1ccncc1`: the IRF reporter is 1.17 ± 0.11.
Turning to `N#Cc1c(NC(NC(=O)c2cccs2)C(Cl)(Cl)Cl)sc2c1CCCC2` (stereo not given), the IRF reporter was 0.694 ± 0.086.
With `O=C(Nc1nc(CC(=O)N2CCc3ccccc3C2)cs1)c1ccc(Cl)cc1`, the IRF reporter came to 1.16 ± 0.11.
Same read-out and setting: for `COC(=O)C1=C(C)N(Cc2ccccc2)C(=O)C1=Cc1ccc(C)cc1` the value was 1.08 ± 0.068; for `O=C(Nc1ccc([N+](=O)[O-])cc1Cl)c1cc(Cl)ccc1O` [Prestw-40], 1.12 ± 0.24.
On the same count and under the same terms, under `CC(=O)Nc1ccc(S(=O)(=O)N2CCC(Oc3cc(C)nc(C)n3)C2)cc1` (stereo not given) stands 0.936 ± 0.12; under `Cc1cc(-c2ccc(N=Cc3ccc(Cl)c([N+](=O)[O-])c3)c(C)c2)ccc1N=Cc1ccc(Cl)c([N+](=O)[O-])c1`, 1.38 ± 0.11; under `COc1ccc(C(=O)C=Cc2cc(OC)c(OC)c(OC)c2)c(O)c1`, 0.0569 ± 0.019.
`COc1cc(-c2nnc(SCc3ccc([N+](=O)[O-])cc3)n2-c2ccccc2)cc(OC)c1OC`: the IRF reporter was found to be 1.37 ± 0.2.
The same measure, in the same setting: for `CCN(CC)c1ccc2cc(-c3nnc(NCc4ccccc4)s3)c(=O)oc2c1` the value was 1.47 ± 0.25.
`Cc1cc(C)nc(NS(=O)(=O)c2ccc(NC(=O)C=Cc3cccc4ccccc34)cc2)n1`: the IRF reporter came out at 1.21 ± 0.12.
The same measure, in the same setting: for `COc1cc(C=C2SC(=S)NC2=O)ccc1OCCC(C)C` the value was 1.43 ± 0.12; for `Cc1[nH]c(/C=C2\C(=O)Nc3ccccc32)c(C)c1CCC(=O)O`, 0.956 ± 0.24.
As for `Cc1cc(C)n(N=Cc2c[nH]c3ccccc23)c(=O)c1C#N`, the IRF reporter was 1.4 ± 0.24.
Regarding `CC(=O)c1ccc(NC(=O)CSc2ccc(-c3ccc4c(c3)OCO4)nn2)cc1`, the IRF reporter was found to be 1.02 ± 0.2.
Still for that read-out and setting: for `CN(C)CC#CCNC(=O)Nc1ccc(C(F)(F)F)cc1` the value was 1.06 ± 0.22; for `O=C(CCc1csc(NC(=O)c2ccco2)n1)Nc1ccc(Cl)cc1`, 1.44 ± 0.23; for `COc1cccc2c1C(=O)c1c(O)c3c(c(O)c1C2=O)C[C@@](O)(C(=O)CO)C[C@@H]3O[C@H]1C[C@H](N)[C@@H](O)[C@H](C)O1.Cl`, 0.0179 ± 0.0063.
Same read-out and setting: for `COc1ccc([C@@H]2Sc3ccccc3N(CCN(C)C)C(=O)[C@@H]2OC(C)=O)cc1.Cl` the value was 0.997 ± 0.11; for `COc1ccc(Cc2nnc(C3CCN(S(C)(=O)=O)CC3)s2)cc1`, 1.25 ± 0.076.
Turning to `CCOc1ccc(OCCCCOc2cccc(C)c2)cc1`, the IRF reporter was determined as 1.27 ± 0.18.

The same assay, now with this note: modulator concentration 10 µM; agonist: MPLA […].
Turning to `COC(=O)C1=CN(CC2CCCO2)C=C(C(=O)OC)C1c1cccc(Cl)c1` (stereo not given), the IRF reporter is 1.1 ± 0.093.
In the case of `O=C(NCCOc1cccc2cccnc12)c1c(F)cccc1F`, the IRF reporter was found to be 1.05 ± 0.31.
On the same count and under the same terms, under `CCOC(=O)C(C)N(c1ccc(OC)cc1)S(C)(=O)=O` (stereo not given) stands 1.12 ± 0.27.
Same read-out and setting: for `CN1C(C(=O)Nc2ccccn2)=C(O)c2ccccc2S1(=O)=O` the value was 1.35 ± 0.11.
Same read-out and setting: for `Cc1nc(Nc2ncc(C(=O)Nc3c(C)cccc3Cl)s2)cc(N2CCN(CCO)CC2)n1.Cl` the value was 1.34 ± 0.45; for `O=S(=O)(Oc1cccc2ccccc12)c1ccc(F)cc1`, 1.12 ± 0.096; for `O=S(=O)(c1cccc2ccccc12)n1cnc2ccccc21`, 1.33 ± 0.26.
On to `O=C(NCC1CCCN1c1nccs1)C1CC1` (stereo not given), for which the IRF reporter came out at 1.18 ± 0.54.
On the same count and under the same terms, under `O=[N+]([O-])c1cc2c(cc1C=Nc1ccc(O)cc1)OCO2` stands 1.12 ± 0.22; under `COc1ccc(Cl)cc1C(=O)NCCc1ccc(S(=O)(=O)NC(=O)NC2CCCCC2)cc1`, 1.44 ± 0.15; under `O=C(NC(=S)NNc1ccccc1)c1cc2ccccc2oc1=O`, 1.12 ± 0.2.
Regarding `COC(=O)C1=C(C)N(C)C(C)=C(C(=O)OC)C1c1cccc(C(F)(F)F)c1`, the IRF reporter worked out at 0.976 ± 0.073.
Same read-out and setting: for `CN(C)CCCN1c2ccccc2CCc2ccccc21.Cl` the value was 0.824 ± 0.093; for `O=C(Nc1nc2ccccc2n1CCN1CCOCC1)C1CCCCC1`, 1.07 ± 0.12.
Turning to `COc1ccc(S(=O)(=O)N(CC(=O)Nc2ccccc2F)c2ccc(C)cc2)cc1OC`, the IRF reporter was determined as 1.16 ± 0.26.
With `Cc1ccccc1C(=O)N(Cc1cccnc1)c1nc2c(F)cccc2s1`, the IRF reporter was determined as 0.952 ± 0.093.
Same read-out and setting: under `O=C(NN=Cc1cccc(Cl)c1Cl)c1cc(O)cc(O)c1` stands 1.3 ± 0.22; under `CC(=O)c1c(C(C)=O)c(C)n(-c2ccccc2N)c1C`, 1.43 ± 0.35.
For `O=C(NC1CC(=O)N(c2ccc(F)cc2)C1)c1ccc(Cl)cc1` (stereo not given), the IRF reporter amounted to 1.2 ± 0.3.
Consider `O=C(CN(CCc1ccccc1)S(=O)(=O)c1ccc(Cl)cc1)NCc1ccncc1`, for which the IRF reporter was determined as 1.16 ± 0.26.
For the compound `N#Cc1c(NC(NC(=O)c2cccs2)C(Cl)(Cl)Cl)sc2c1CCCC2` (stereo not given), the IRF reporter turned out to be 0.69 ± 0.073.
`O=C(Nc1nc(CC(=O)N2CCc3ccccc3C2)cs1)c1ccc(Cl)cc1`: the IRF reporter was found to be 1.21 ± 0.15.
With `COC(=O)C1=C(C)N(Cc2ccccc2)C(=O)C1=Cc1ccc(C)cc1`, the IRF reporter was 0.948 ± 0.092.
For the compound `O=C(Nc1ccc([N+](=O)[O-])cc1Cl)c1cc(Cl)ccc1O` [Prestw-40], the IRF reporter was found to be 0.832 ± 0.13.
Still for that read-out and setting: under `CC(=O)Nc1ccc(S(=O)(=O)N2CCC(Oc3cc(C)nc(C)n3)C2)cc1` (stereo not given) stands 0.983 ± 0.32; under `Cc1cc(-c2ccc(N=Cc3ccc(Cl)c([N+](=O)[O-])c3)c(C)c2)ccc1N=Cc1ccc(Cl)c([N+](=O)[O-])c1`, 1.13 ± 0.19; under `COc1ccc(C(=O)C=Cc2cc(OC)c(OC)c(OC)c2)c(O)c1`, 0.0398 ± 0.015.
Take `COc1cc(-c2nnc(SCc3ccc([N+](=O)[O-])cc3)n2-c2ccccc2)cc(OC)c1OC`: the IRF reporter amounted to 0.969 ± 0.06.
Regarding `CCN(CC)c1ccc2cc(-c3nnc(NCc4ccccc4)s3)c(=O)oc2c1`, the IRF reporter is 1.28 ± 0.22.
Same read-out and setting: under `Cc1cc(C)nc(NS(=O)(=O)c2ccc(NC(=O)C=Cc3cccc4ccccc34)cc2)n1` stands 1.04 ± 0.17; under `COc1cc(C=C2SC(=S)NC2=O)ccc1OCCC(C)C`, 1.61 ± 0.2; under `Cc1[nH]c(/C=C2\C(=O)Nc3ccccc32)c(C)c1CCC(=O)O`, 0.98 ± 0.18.
Same read-out and setting: for `Cc1cc(C)n(N=Cc2c[nH]c3ccccc23)c(=O)c1C#N` the value was 1.6 ± 0.23; for `CC(=O)c1ccc(NC(=O)CSc2ccc(-c3ccc4c(c3)OCO4)nn2)cc1`, 1.03 ± 0.11; for `CN(C)CC#CCNC(=O)Nc1ccc(C(F)(F)F)cc1`, 1.22 ± 0.13.
Still for that read-out and setting: under `O=C(CCc1csc(NC(=O)c2ccco2)n1)Nc1ccc(Cl)cc1` stands 1.55 ± 0.43.
With `COc1cccc2c1C(=O)c1c(O)c3c(c(O)c1C2=O)C[C@@](O)(C(=O)CO)C[C@@H]3O[C@H]1C[C@H](N)[C@@H](O)[C@H](C)O1.Cl`, the IRF reporter was 0.0142 ± 0.0068.
Still for that read-out and setting: for `COc1ccc([C@@H]2Sc3ccccc3N(CCN(C)C)C(=O)[C@@H]2OC(C)=O)cc1.Cl` the value was 1.05 ± 0.1; for `COc1ccc(Cc2nnc(C3CCN(S(C)(=O)=O)CC3)s2)cc1`, 1.09 ± 0.13.
For `CCOc1ccc(OCCCCOc2cccc(C)c2)cc1`, the IRF reporter stood at 1.07 ± 0.068.
